Bioassay records as filed in PubChem BioAssay.
A selection: hits, their analogues and other compounds. The true share with any hit is near 3.5%.
TEAD-YAP inh: TEAD-YAP interaction inhibition; inhibition, % at 9.12 µM; hit rate 1.4% among 640,000; HEK-TIYL cells, TEAD-Gal4/YAP UAS-luciferase luminescence; in the data active = inhibition above about 32%
FBW7 activator: human FBW7 E3 ligase activation, primary screen | Q969H0 | normalized activity (activation), % at 26.1 µM | hit rate 0.13% among 650,000 | AlphaScreen FBW7–phospho-cyclin E peptide binding, activator screen; in the data active = normalized activity above about 1.9%;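 note: purified mutant Fbw7 with reduced substrate affinity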
GPR151 ag: activators of human GPR151. hit rate 1% among 650,000. activation, % at 11.2 µM. PathHunter beta-arrestin GPR151 cells, luminescence. Q8TDV0; in the data active = activation above about 4.9%
MITF primary: inhibitors of human MITF; AlphaScreen MITF homodimerization, bead proximity signal; O75030; hit rate 0.91% among 650,000; inhibition, % at 2.6 µM; in the data active = inhibition above about 50%
Target sequence (O75030 whole entry, looked up): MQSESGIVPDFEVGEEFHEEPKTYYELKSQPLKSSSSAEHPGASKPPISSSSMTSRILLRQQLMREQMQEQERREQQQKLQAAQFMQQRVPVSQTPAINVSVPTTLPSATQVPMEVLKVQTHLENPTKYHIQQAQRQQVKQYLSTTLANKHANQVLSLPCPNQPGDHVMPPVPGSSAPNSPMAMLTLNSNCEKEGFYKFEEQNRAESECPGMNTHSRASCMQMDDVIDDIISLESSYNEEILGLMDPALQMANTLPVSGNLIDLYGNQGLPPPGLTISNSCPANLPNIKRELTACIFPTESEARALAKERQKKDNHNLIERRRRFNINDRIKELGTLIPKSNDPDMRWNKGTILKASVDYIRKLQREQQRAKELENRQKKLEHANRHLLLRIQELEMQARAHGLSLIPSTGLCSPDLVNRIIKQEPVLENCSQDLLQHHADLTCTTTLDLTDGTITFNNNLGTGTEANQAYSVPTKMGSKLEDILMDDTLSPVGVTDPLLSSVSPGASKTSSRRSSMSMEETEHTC
Large screens that a line does not name were inactive.

CCS(=O)(=O)N1CCN(Cc2ccc(OC)c(OC)c2)CC1	none
CCOC(=O)N1CCN(S(=O)(=O)c2ccc(Cl)c(OC)c2)CC1	none
O=C(Cn1c(=O)oc2ccccc21)Nc1ccc2c(c1)Cc1ccccc1-2	none
COc1ccc2c(C)nc(Nc3nc(C)cc(=O)[nH]3)nc2c1	TEAD-YAP inh 39
CCOC(=O)c1sc2nc(CC(=O)OC)nc(Nc3ccc(F)cc3Cl)c2c1C	none
Cn1c(-c2ccccc2)c(/C=C(\C#N)c2nn(CCO)c(N)c2C#N)c2ccccc21	TEAD-YAP inh 50
CCC(CC)NC(=O)c1cccc(I)c1	TEAD-YAP inh 34
CCc1ccccc1NC(=O)CCn1cccc1	none
c1ccc(-n2cnc3c(NCCN4CCOCC4)nc(Nc4cnccn4)nc32)cc1	TEAD-YAP inh 48.1
O=C(CNc1cccc2ccccc12)N/N=C/c1cc(Br)ccc1O	TEAD-YAP inh 33.5
Cc1ccc(C)c(NC(=O)C(C)N2Cc3ccccc3C2=O)c1 (stereo unspecified)	none
COc1cc(OC)cc(C2=NC3(CCCCC3)NC2=O)c1	FBW7 activator 2.1
COc1ccc(Cl)cc1NC(=O)CN1C(=O)CC(c2ccco2)Sc2ccccc21 (stereo unspecified)	TEAD-YAP inh 45
COc1cc(Nc2nc(NCc3cccnc3)c3ncn(-c4ccccc4)c3n2)cc(OC)c1OC	none
CCOc1ccc(-c2nc(CSCC(=O)NCCN3CCCC3)c(C)o2)cc1	TEAD-YAP inh 34
NC(=O)c1cnc(-c2ccc(N3CCOCC3)nc2)s1	TEAD-YAP inh 63
COC(=O)c1cc(NC(=O)C2=C(C)C(=O)OC23CCCCC3)cc(C(=O)OC)c1	none
CCCCOc1ccc(C(=O)Nc2cccc(O)c2)cc1	TEAD-YAP inh 82
N#Cc1cc2c(cc1NC(=O)c1cc([N+](=O)[O-])ccc1N1CCOCC1)OCO2	TEAD-YAP inh 36
COc1ccc(-c2nnc(/C=C/c3cccs3)o2)cc1	TEAD-YAP inh 72
Cc1ccc(C(=O)COC(=O)CCC(=O)Nc2ccc(Cl)c(Cl)c2)cc1[N+](=O)[O-]	none
Cc1nc2sc(C(c3ccccc3Cl)N3CCCC3)c(O)n2n1 (stereo unspecified)	none
COc1cccc(C2C(C(C)=O)=C(O)C(=O)N2c2ccc(C)c(Br)c2)c1 (stereo unspecified)	none
O=C(O)CCN1C(=O)/C(=C/c2ccc([N+](=O)[O-])o2)SC1=S	MITF primary 56
N[C@H](Cc1cccc(C(F)(F)F)c1)c1nc2ccc(-c3cn[nH]c3)cc2c(=O)[nH]1	none
COc1ccc(S(=O)(=O)Nc2cccc3c(C)c(C)[nH]c23)cc1	TEAD-YAP inh 44.4
CC1=CC(=C2C(=O)NC(=S)NC2=O)C=C(C(F)(F)F)N1CCN(C)C	none
Cc1cccc(NCC(O)Cn2c3ccc(Cl)cc3c3cc(Cl)ccc32)c1 (stereo unspecified)	none
COc1ccc(Nc2c3c(nc4ccccc24)CCC3)cc1	none
CSc1ccccc1NC(=O)CN(C)CC(=O)Nc1ccc(C(N)=O)cc1	none
COc1cc(CN2CCN(CCOCCO)CC2)c([N+](=O)[O-])cc1OC	none
COc1ccc(C(=O)Nc2ncc(Cc3ccc(C)cc3)s2)cc1OC	TEAD-YAP inh 39
N#Cc1cc2cc3c(cc2nc1NCCCNC(=O)c1cccnc1)OCO3	none
O=C(Oc1cccc(-c2cnc3ccccc3n2)c1)c1ccco1	TEAD-YAP inh 43
COc1ccc(S(=O)(=O)N2c3ccc(Br)cc3C(C)=CC2(C)C)cc1	TEAD-YAP inh 55
Cc1nc(SCC(=O)N2CCCCCC2)c2c(C)c(C)sc2n1	none
COc1cc(C(=O)NN=C2CCN(Cc3ccccc3)CC2)cc(OC)c1OC	TEAD-YAP inh 70
CN(C)CCN1CCN(c2ccnc3cc4ccccc4cc23)CC1	TEAD-YAP inh 44
Oc1ccc(Nc2nc3nonc3nc2Nc2cccc(Br)c2)cc1	TEAD-YAP inh 45
OCCNc1nc(N2CCN(c3ccccn3)CC2)nc2nc[nH]c12	none
